The nature of test [1]: binders of probe aFSTL3 on microarray, primary screen, stem cell growth factor project, biochemical, small-molecule microarray, fluorescence 635/667 (AID 1064).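 Also: measures binding of the biotinylated anti-FSTL3 antibody to printed compounds.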 The note with it: higher = more signal.
Test [2] is described as follows: binders from COS7 lysate, DM2A8 probe, primary screen, torsin A project, cell lysate, small-molecule microarray, fluorescence 635/667 (AID 1065). The following applies: higher = more signal, COS7 lysate expressing mutant human TOR1A.
Test [3] can be described thus: binders of probe aFGF2 on microarray, primary screen, stem cell growth factor project, biochemical, small-molecule microarray, fluorescence 635/667 (AID 1067).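 Also: measures binding of biotinylated aFGF2 protein to printed compounds on slides; z-score merges feature fluorescence and signal-to-noise across triplicate slides.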 The note with it: higher = more signal.
Test [4] in a line: binders of probe aFGF10 on microarray, primary screen, stem cell growth factor project, biochemical, small-molecule microarray, fluorescence 635/667 (AID 1071).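 Also: score merges 667 nm spot intensity and signal to noise from triplicate slides.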 The note with it: higher = more signal.
Test [5] addresses Neurogenic locus notch homolog protein 2 (Homo sapiens) (UniProt Q04721). Nature of the test: Notch2 binders on small-molecule microarrays, primary screen, biochemical, small-molecule microarray, 635 nm fluorescence, stem cell growth factors (AID 1073). The following applies: Notch2 binding, higher = more signal.
Test [6] has as its target Pro-neuregulin-1, membrane-bound isoform (Homo sapiens) (UniProt Q02297). Description: NRG1 binders on small-molecule microarrays, primary screen, psychiatric disease protein project, biochemical, small-molecule microarray, fluorescence 635/667 (AID 1075).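 Also: score combines 667 nm spot fluorescence with signal to noise.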 The following applies: NRG1 binding, 635 nm fluorescence, higher = more signal.
Test [7] deals with Neuregulin-1 EGF-like domain. Description: binders of neuregulin-1 EGF-like domain, primary screen, biochemical, small-molecule microarray, 635 nm fluorescence (AID 1081).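 Also: binding of the protein to compounds printed on small-molecule microarray slides.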 The note with it: small-molecule microarray binding, higher = more signal.
Test [8] in a line: FRG1 promoter luciferase signal modulators, primary screen, FRG1 inhibition for FSHD, cell-based, C2C12 myotubes, firefly/Renilla luciferase, luminescence (AID 1084). The note with it: higher = more signal, called active from +8 up or from −8 down.
The nature of test [9]: binders of probe aFST on microarray, primary screen, stem cell growth factor project, biochemical, small-molecule microarray, fluorescence 635/667 (AID 1086).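 Also: score merges 667 nm fluorescence with signal-to-noise of each printed compound spot.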 The note with it: higher = more signal.
Test [10] is described as follows: binders of probe aHhip on microarray, primary screen, stem cell growth factor project, biochemical, small-molecule microarray, fluorescence 635/667 (AID 1087).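 Also: score merges spot fluorescence at 667nm with spot signal to noise ratio.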 The note with it: higher = more signal.

Active and inactive are the calls of the source.

Pro-neuregulin-1, membrane-bound isoform (Homo sapiens), sequence (Q02297 whole entry, looked up, the tested form may be a part, canonical isoform): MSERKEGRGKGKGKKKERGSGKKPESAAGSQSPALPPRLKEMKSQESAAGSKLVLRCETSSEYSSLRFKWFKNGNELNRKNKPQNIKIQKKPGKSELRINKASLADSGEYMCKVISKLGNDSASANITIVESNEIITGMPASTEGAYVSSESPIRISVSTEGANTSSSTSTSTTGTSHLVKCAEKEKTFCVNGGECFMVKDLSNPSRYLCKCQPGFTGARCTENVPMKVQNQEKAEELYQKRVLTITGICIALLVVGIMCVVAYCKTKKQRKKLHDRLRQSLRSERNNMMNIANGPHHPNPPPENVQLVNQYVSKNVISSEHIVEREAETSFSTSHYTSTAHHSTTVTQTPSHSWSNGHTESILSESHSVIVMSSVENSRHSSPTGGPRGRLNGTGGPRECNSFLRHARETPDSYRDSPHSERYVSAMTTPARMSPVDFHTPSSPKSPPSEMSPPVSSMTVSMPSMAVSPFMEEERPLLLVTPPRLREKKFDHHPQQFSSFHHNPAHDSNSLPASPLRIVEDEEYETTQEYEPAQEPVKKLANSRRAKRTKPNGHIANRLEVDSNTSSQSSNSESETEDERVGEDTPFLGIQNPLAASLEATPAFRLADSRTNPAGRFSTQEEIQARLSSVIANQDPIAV
Neurogenic locus notch homolog protein 2 (Homo sapiens), sequence (Q04721 whole entry, looked up, canonical isoform): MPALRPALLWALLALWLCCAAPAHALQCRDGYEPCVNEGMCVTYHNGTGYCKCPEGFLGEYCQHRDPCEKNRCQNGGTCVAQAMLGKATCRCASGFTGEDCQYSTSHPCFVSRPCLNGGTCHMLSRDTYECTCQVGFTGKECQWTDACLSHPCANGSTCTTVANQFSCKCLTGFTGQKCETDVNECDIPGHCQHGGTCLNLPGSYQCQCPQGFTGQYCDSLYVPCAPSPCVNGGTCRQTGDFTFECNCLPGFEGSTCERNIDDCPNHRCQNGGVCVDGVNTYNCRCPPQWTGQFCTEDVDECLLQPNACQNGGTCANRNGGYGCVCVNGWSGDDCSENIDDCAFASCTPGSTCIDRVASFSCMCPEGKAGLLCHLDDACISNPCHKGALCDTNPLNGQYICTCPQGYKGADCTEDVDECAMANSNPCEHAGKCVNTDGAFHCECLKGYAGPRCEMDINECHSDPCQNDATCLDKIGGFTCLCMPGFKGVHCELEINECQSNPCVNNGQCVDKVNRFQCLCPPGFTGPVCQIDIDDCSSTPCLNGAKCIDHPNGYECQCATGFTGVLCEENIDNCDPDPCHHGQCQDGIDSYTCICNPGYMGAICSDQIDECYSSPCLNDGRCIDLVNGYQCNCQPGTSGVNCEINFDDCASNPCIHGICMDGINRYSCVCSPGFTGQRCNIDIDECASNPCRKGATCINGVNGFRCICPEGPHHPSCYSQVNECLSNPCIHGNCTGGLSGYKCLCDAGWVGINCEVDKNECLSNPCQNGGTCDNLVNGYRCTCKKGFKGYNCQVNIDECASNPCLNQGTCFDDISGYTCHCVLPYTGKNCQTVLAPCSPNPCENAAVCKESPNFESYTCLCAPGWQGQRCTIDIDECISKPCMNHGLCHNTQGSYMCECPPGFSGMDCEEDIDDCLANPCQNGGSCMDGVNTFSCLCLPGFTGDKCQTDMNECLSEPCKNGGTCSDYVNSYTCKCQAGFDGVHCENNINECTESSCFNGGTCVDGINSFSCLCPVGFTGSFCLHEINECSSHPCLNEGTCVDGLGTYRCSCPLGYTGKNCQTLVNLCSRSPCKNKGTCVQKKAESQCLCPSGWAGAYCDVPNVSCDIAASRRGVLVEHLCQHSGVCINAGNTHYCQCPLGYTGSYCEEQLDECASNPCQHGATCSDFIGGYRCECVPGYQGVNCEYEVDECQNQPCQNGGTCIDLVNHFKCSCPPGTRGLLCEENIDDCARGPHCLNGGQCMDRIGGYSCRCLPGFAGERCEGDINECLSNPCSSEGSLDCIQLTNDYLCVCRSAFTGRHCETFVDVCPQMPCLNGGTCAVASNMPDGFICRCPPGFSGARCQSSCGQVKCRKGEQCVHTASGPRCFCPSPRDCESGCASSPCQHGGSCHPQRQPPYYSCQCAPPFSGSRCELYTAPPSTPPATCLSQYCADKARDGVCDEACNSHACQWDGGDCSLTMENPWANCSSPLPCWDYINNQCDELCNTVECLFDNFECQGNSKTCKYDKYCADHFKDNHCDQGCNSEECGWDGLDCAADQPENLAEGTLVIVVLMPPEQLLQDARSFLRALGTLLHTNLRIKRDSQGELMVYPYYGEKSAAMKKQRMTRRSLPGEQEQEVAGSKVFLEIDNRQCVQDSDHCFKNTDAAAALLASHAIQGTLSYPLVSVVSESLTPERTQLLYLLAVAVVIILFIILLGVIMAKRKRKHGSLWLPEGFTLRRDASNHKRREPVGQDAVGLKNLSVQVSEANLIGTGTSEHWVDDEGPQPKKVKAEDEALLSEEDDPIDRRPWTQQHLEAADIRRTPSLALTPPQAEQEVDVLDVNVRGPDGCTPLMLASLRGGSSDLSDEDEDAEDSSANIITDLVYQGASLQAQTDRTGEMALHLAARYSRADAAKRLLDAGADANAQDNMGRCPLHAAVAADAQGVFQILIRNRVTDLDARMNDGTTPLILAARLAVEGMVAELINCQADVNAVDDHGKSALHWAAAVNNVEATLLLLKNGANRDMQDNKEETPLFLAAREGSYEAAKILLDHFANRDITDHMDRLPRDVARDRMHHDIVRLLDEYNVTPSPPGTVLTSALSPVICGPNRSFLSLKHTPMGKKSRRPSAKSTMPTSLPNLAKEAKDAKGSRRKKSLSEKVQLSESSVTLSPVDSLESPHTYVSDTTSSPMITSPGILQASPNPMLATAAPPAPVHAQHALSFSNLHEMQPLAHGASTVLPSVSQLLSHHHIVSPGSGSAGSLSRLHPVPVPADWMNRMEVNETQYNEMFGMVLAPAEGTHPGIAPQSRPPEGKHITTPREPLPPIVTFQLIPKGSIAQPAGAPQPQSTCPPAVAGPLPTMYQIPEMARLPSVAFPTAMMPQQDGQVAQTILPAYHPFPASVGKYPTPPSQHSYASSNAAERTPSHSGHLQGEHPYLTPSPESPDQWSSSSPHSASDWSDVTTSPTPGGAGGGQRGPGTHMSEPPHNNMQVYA

For the compound `O=C(NCc1ccccc1)[C@@]1(Cc2ccccc2)COC(c2ccc(OCCCO)cc2)=N1`, the composite z-score in [1] was 0.618; in test [2], 0.0094; in [3], -0.255; in [4], 0.0532; in test [5], 0.46; in [6] it was 1.51. The composite z-score in test [7] came out at 1.19; in test [9], 0.792; in [10] it was 0.113. The z-score in [8] was -3.27 (inactive).

Regarding `CCCN1C(=O)[C@@]2(CCS(=O)(=O)c3ccccc3)N=C(c3ccc(OCCCO)cc3)O[C@H]2c2ccccc21`, the composite z-score is 0.309 in [1]; 0.437 in test [2]; 0.0127 in [3]; 0.136 in test [4]; 0.728 in test [5]; 1.72 in test [6]. Further, the composite z-score in test [7] was found to be 1.36; in [9], 0.328; in test [10], 0.0722. Moreover, the z-score in [8] is -3.15 (inactive).

As to `[N-]=[N+]=NCc1ccccc1C[C@]1(C(=O)N2CCCCC2)N=C(c2ccc(OCCCO)cc2)O[C@H]1c1ccccc1CN=[N+]=[N-]`, the composite z-score in [1] is -0.0017; in test [2], 0.759; in test [3] it was 0.0342; in test [4] it was 0.765; in test [5], 0.776; in [6] it was 1.63. The composite z-score in test [7] turned out to be 1.19; in test [9], 1.29; in [10], 0.142. Further, the z-score in test [8] was -1.62 (inactive).

On to `C=CCC(OC(C)=O)[C@@H]1[C@@H](N(Cc2cc3ccccc3o2)C(=O)c2ccc(C)cc2)c2cc(OCCCO)ccc2N1C(=O)c1ccc2ccccc2n1` (stereo not given in full), for which the composite z-score is 0.216 in test [1]; 0.189 in [2]; -0.187 in test [3]; 0.394 in test [4]; 0.191 in [5]; -0.019 in [6]. Moreover, the composite z-score in test [7] was -0.323; in test [9], 0.113; in test [10] it was 0.107. The z-score in test [8] is -0.508 (inactive).

For `Cc1cc(C)c(C(O)C2C=CC3C(=O)N(C)C(=O)C3N2N2CCCCC2)c(C)c1` (stereo not given), the composite z-score amounted to 0.0308 in test [1]; 0.563 in [2]; 0.205 in test [3]; 1.02 in [4]; 1.69 in test [5]; 0.918 in test [6]. In addition, the composite z-score in test [7] is 1.3; in test [9], 1.27; in test [10] it was -0.206. The z-score in test [8] was 0.251 (inactive).

For `COC(=O)[C@@]1(Cc2ccccc2N=[N+]=[N-])N=C(c2ccc(OCCCO)cc2)O[C@H]1c1ccccc1CN=[N+]=[N-]`, the composite z-score in test [1] is 0.413; in test [2] it was 0.378; in test [3], -0.0899; in [4] it was -0.136; in test [5] it was 0.0109; in [6], 1.12. For the same compound, the results for the composite z-score in test [7], in [9] and in test [10] were 1.29, 0.69 and 0.0053, respectively. In addition, the z-score in test [8] is -1.38 (inactive).

Turning to `C[C@]1(C(=O)NCCN2CCOCC2)c2ccccc2C(=O)N(Cc2ccccc2)[C@H]1c1ccc(CO)cc1`, the composite z-score in test [1] was -0.0452; in test [2] it was 0.789; in test [3], 0.0008; in test [4], -0.425; in test [5], -0.522; in [6], 1.35. In addition, the composite z-score in test [7] was 1.26; in test [9], -0.352; in [10] it was -0.0346. The z-score in test [8] is -0.351 (inactive).

For the compound `CCN1C(C)=C(C(=O)OC)[C@@H](c2ccccc2)N2C(=O)[C@@]3(C(=O)OC)O[C@@]12[C@@H]1C(=O)CCC[C@@H]13`, the composite z-score in test [1] was -0.65; in test [2], 0.33; in test [3] it was -0.178; in test [4] it was 0.234; in test [5], -0.334; in test [6], -0.307. In addition, the composite z-score was 0.545 in [7], -0.183 in test [9] and 0.351 in test [10]. For the same compound, in test [8], the z-score was -0.765 (inactive).

Turning to `C=C(/C(=C/C[C@@H](OC(=O)c1ccncc1)c1ccc(CO)o1)c1cnc2ccccc2c1)C(C)C`, the composite z-score was 0.358 in test [1]; 0.522 in test [2]; -0.0767 in test [3]; 1.02 in test [4]; 1.52 in [5]; 1.15 in test [6]. Besides, the composite z-score in test [7] was 1.04; in test [9] it was 0.398; in test [10] it was -0.0994. The z-score in test [8] was -0.493 (inactive).

Turning to `C=CCC(OC(C)=O)[C@@H]1[C@@H](N(Cc2cc3ccccc3o2)C(=O)Cc2ccc(F)cc2)c2cc(OCCCO)ccc2N1C(=O)c1ccc(-c2ccccc2)cc1` (stereo not given in full), the composite z-score is 0.117 in test [1]; -0.103 in test [2]; -0.116 in test [3]; -0.263 in test [4]; -0.079 in [5]; -0.399 in [6]. The composite z-score in test [7] is -1.03; in test [9], 0.141; in [10] it was -0.0645. Further, the z-score in [8] was 0.051 (inactive).

With `O=C1O[C@H](c2ccccc2)[C@H](c2ccccc2)N2[C@H]1[C@@H](C(=O)NC[C@H](O)c1ccccc1)[C@]1(C(=O)Nc3ccc(C#CC4=CCCCC4)cc31)[C@H]2c1ccc(OCCO)cc1`, the composite z-score is 0.0854 in test [1]; 0.21 in test [2]; -0.0579 in [3]; 0.423 in [4]; 1.04 in [5]; 0.413 in test [6]. Also, the values for the composite z-score in test [7], in test [9] and in [10] were 1.02, 0.681 and 0.136, respectively. For the same compound, in test [8], the z-score is 0.315 (inactive).

Take `CO[C@H]1O[C@H](CO)[C@@H](OC(=O)CCc2ccccc2)[C@@H]2OC(=O)[C@H](Cc3cccc(Br)c3)C/C=C/C[C@@H](Cc3cccc(Br)c3)C(=O)O[C@@H]12`: the composite z-score in test [1] was 0.617; in test [2] it was 0.361; in [3], -0.139; in test [4] it was -0.722; in test [5], -1.2; in test [6], 0.964. For the same compound, the results for the composite z-score in test [7], in test [9] and in test [10] were -0.0592, 0.0729 and -0.134, respectively. In [8], the z-score is -2.01 (inactive).

Consider `COC(=O)c1c(CC[C@@H](CO)NC(=O)N[C@H](Cn2cc(-c3cncn3C)nn2)C(C)C)oc(C(C)=O)c1C(=O)OC`, for which the composite z-score is -0.151 in test [1]; 0.874 in test [2]; -0.043 in test [3]; 0.66 in test [4]; 0.193 in test [5]; 0.692 in [6]. For the same compound, the composite z-score in test [7] was 1.09; in test [9], -0.201; in test [10], -0.261. In test [8], the z-score was 0.0938 (inactive).

Regarding `CCOC(=O)C1=CC[C@@H](c2ccc(-c3ccc(OCc4ccccc4)cc3)c(OC)c2)N(S(=O)(=O)c2ccc(C)cc2)[C@H]1c1ccccc1`, the composite z-score in [1] is -0.216; in [2], 0.448; in [3], 0.0188; in [4], 0.668; in [5], 1.49; in test [6], 1.36. For the same compound, the composite z-score worked out at 0.952 in test [7], 0.9 in test [9] and 0.314 in test [10]. Further, the z-score in test [8] was 0.141 (inactive).
